Measured values: PubChem BioAssay (Tox21)
Results filed as inconclusive are left out. Values without a mark were called inactive. The call rests on the fitted dose curve; in most records, active means well fitted activation curve with a large enough effect in the signal ratio in the repeat runs (not every such curve was filed as active); inconclusive means weak or mixed curves, or effect the other way; inactive means flat fitted curve, though single readings scatter; the % refers to the signal ratio.

test: qHTS assay to identify small molecule agonists of the endoplasmic reticulum stress response signaling pathway (AID 1159516); conditions: ESRE-bla HeLa, ER stress beta-lactamase reporter, 5 h; series mostly up to 61 µM; activation: at the top concentration
From the text: National Center for Advancing Translational Sciences [NCATS]
NIH Chemical Genomics Center [NCGC]
U.S. Environmental Protection Agency [EPA]
National Institutes of Environmental Health Sciences [NIEHS]
National Toxicology Program [NTP]
U.S. Food and Drug Administration [FDA]
Endoplasmic Reticulum (ER) plays an important role in cellular signaling, protein folding/maturation, stress response, lipid biosynthesis, calcium storage and release etc. Under stress conditions, proteins in ER misfold or unfold, and leading to the expression of ER stress responsive genes. ER stress has been associated with a variety of pathophysiological conditions such as cancer, inflammation, neurodegenerative diseases, diabetes, ischemic heart disease etc. To identify the compounds that induce ER stress response, an ER stress reporter cell line, CellSensor ESRE-bla HeLa (Life Technologies, Carlsbad, CA) containing a beta-lactamase reporter gene under control of the Endoplasmic reticulum Stress Response Element (ESRE) was used to screen Tox21 10K compound library.
Tox21 Assay Protocol Summary:
ESRE-bla HeLa cells were dispensed at 1,500 cells/6 uL of assay medium per well into black wall/clear-bottom 1536-well plates using a Multidrop Combi (ThermoFisher Scientific, Waltham, MA) dispenser. After the assay plates were incubated at 37 C and 5% CO2 for an overnight, 23 nL of compounds dissolved in DMSO, positive controls or DMSO only was transferred to the assay plate by a Pintool station (Kalypsys, San Diego, CA). The assay plates were incubated at 37 C and 5% CO2 for 5 hr. One uL of LiveBLAzer B/G FRET substrate (Life Technologies) was added using a Flying Reagent Dispenser (Aurora Discovery, San Diego, CA) and the plates were incubated at room temperature for 2 hr. Fluorescence intensity (405 nm excitation, 460 nm and 530 nm emissions) was measured using an Envision plate reader (PerkinElmer, Shelton, CT).
On the % scale 0 is the no-effect control and ±100 the full control effect.

First: C/C=C(\C)C(=O)OC/C=C(\C)CCC=C(C)C
Second: C=CC(C)(CCC=C(C)C)OC(=O)C(C)C (stereo not given)
The “activation” value of the first is higher: 3.92% for the first, 0.257% for the second.

Going from `CC(=O)c1c(C)cc(C(C)(C)C)cc1C` to `Cc1cc(O)c(Cl)cc1C`, the “activation” value rises from -2.6% to -0.0146%.

First: Cc1ccc(S(=O)(=O)NC(=O)NN2CC3CCCC3C2)cc1 (stereo not given)
Second: CC(=O)Nc1ccc(S(=O)(=O)Nc2cc(C)on2)cc1
The “activation” value of the first is higher: 0.449% for the first, 0.428% for the second.

Compared with `CC(C)(C)c1ccc(C(=O)CCCCl)cc1`, `CC(C)(C)c1ccc(N)cc1` is lower in “activation” value: 0.0113% for the first, -3.73% for the second.

Going from `CCCCc1ccc(Cl)cc1` to `CCN(CC)CC(=O)Oc1ccc(NC(C)=O)cc1`, the “activation” value rises from -0.383% to 3.15%.

First: Clc1cc(Cl)c(Cl)c(Cl)c1Cl
Second: Nc1nc(Cl)cc(Cl)n1
The “activation” value of the first is higher: -0.247% for the first, -3.98% for the second.

Compared with `O=c1[nH]c(=O)c2cn[nH]c2[nH]1`, `O=c1c(O)c(O)c1=O` is lower in “activation” value: 2.07% for the first, -5.27% for the second.

Compared with `CCCCN(CCCC)CCCCCCN(CCCC)CCCC`, `CCCCC(CC)COC(=O)CC#N` (stereo not given) is lower in “activation” value: 3.45% for the first, -0.735% for the second.

Going from `O=Cc1ccccc1S(=O)(=O)O` to `CCO/C=C1\N=C(c2ccccc2)OC1=O`, the “activation” value falls from 1.43% to -8.22%.

Going from `CC1(C)S[C@@H]2[C@H](NC(=O)Cc3ccccc3)C(=O)N2[C@H]1C(=O)O` (tested in a mixture with another compound) to `O=C(OOC(=O)c1ccccc1)c1ccccc1`, the “activation” value falls from 1.96% to -0.471%.

Compared with `COCc1nnc(-c2ccc[n+]([O-])c2)n1-c1c(Cl)c(Cl)cc2[nH]c(=O)c(=O)[nH]c12`, `COc1cc(OC)cc(OC)c1` is higher in “activation” value: -0.79% for the first, 2.55% for the second.

First: CC1=C(O)C(=O)CO1
Second: CCOC(=O)CC
The “activation” value of the first is higher: 4.72% for the first, -0.663% for the second.

First: C=CCN(CC=C)CC=C
Second: O=C(O)/C=C(\CC(=O)O)C(=O)O
The “activation” value of the first is lower: 2.21% for the first, 2.86% for the second.

First: CC(C)(C)C(=O)NCCCC(=O)O
Second: O=C(O)P(=O)(O)O
The “activation” value of the first is lower: -4.78% for the first, 1.64% for the second.

Compared with `CCO[Si](CC(C)C)(OCC)OCC`, `CN(C)c1ccncc1` is lower in “activation” value: 0.248% for the first, -0.0276% for the second.

First: CCC(C)(C)C
Second: CC(C)(C)C(=O)CC(=O)C(C)(C)C
The “activation” value of the first is lower: -0.587% [at 78.8 µM] for the first, 2.69% [at 78.8 µM] for the second.

Going from `Cc1cc(N)no1` to `Cc1cccc(N)n1`, the “activation” value rises from -1.06% [at 78.8 µM] to -0.596% [at 78.8 µM].

Compared with `COc1ccc(Cl)cc1C`, `O=Cc1ccc(C(=O)O)cc1` is higher in “activation” value: 1.49% [at 78.8 µM] for the first, 1.5% [at 78.8 µM] for the second.

For `C/C=C(\C)C=O`, the “activation” value was 0.18% [at 78.8 µM].

For `C[C@@H]1NC(=O)[C@@H](N)CNC(=O)[C@H](C2CCNC(N)=N2)NC(=O)/C(=C/NC(N)=O)NC(=O)[C@H](CNC(=O)C[C@@H](N)CCCN)NC1=O` (stereo not given in full), the activation was 0.164% [at 0.628 µM].

In the case of `NC[C@H]1O[C@H](O[C@H]2[C@H](O)[C@@H](O[C@H]3O[C@H](CO)[C@@H](O)[C@H](N)[C@H]3O)[C@H](N)C[C@@H]2N)[C@H](N)[C@@H](O)[C@@H]1O`, the “activation” value is reported as -1.11% [at 28.5 µM].

Work on `CN(C)CCCN(C)C` yielded an activation of 3.45% [at 6.95 µM].
